What all share (assay): DAPPL (digital affinity profiling via proximity ligation, sequencing); 10 mM Tris-HCl pH 7.5, 50 mM NaCl, 1 mM DTT, 4% glycerol, room temperature, 30 min; GST-TFs on glutathione beads, 16-mer random dsDNA library, 0.1% formaldehyde crosslink after washing; high values mean tight binding
The target in one assay is T1, FLI1 (Homo sapiens, UniProt Q01543 1-452).
T1 sequence: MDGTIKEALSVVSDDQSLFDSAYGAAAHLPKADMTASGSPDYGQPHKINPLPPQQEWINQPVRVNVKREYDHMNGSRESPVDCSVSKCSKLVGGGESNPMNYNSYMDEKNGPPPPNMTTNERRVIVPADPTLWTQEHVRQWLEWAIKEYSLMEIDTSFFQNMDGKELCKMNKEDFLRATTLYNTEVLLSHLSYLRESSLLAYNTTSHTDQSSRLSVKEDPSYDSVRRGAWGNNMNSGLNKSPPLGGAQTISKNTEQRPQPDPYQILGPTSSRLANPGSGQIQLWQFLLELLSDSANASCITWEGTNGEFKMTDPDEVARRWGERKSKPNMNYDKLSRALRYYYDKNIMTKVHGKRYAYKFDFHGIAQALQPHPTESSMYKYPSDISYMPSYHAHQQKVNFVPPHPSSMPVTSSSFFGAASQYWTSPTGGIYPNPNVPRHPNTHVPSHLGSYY
Particulars: protein: recombinant; tags: N-terminal GST; dsDNA, one strand shown. An outline of the steps: (§1)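 Binding signal is given per hexamer as its read frequency for a factor divided by its frequency in the tag-only sample. GST-fused human transcription factors were expressed in yeast, captured on glutathione beads, barcoded with DNA and pooled with that sample, then incubated with 200 nmole of a 16-mer random double-stranded DNA library in Tris/NaCl/DTT/glycerol buffer for 30 min at room temperature. The pools were then washed, crosslinked, proximity-ligated, amplified by PCR and sequenced on an Illumina NextSeq500.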

In the next assay the target is T2, ELK1 (Homo sapiens, UniProt P19419 1-428).
T2 sequence: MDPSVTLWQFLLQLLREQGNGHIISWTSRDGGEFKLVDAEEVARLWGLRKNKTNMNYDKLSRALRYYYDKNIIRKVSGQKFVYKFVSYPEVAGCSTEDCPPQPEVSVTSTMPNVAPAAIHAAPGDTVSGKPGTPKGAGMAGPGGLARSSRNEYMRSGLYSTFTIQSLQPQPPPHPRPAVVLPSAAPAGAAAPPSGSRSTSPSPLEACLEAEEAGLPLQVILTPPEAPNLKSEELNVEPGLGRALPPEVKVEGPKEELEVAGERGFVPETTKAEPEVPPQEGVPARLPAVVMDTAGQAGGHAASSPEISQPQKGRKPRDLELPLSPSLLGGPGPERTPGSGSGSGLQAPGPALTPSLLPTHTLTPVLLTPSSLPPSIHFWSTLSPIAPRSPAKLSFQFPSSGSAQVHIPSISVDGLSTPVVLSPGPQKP
To be noted: protein: recombinant; tags: N-terminal GST; dsDNA, one strand shown. In a few lines: as §1

The next assay has as its target T3, GABPA (Homo sapiens, UniProt Q06546 1-454).
T3 sequence: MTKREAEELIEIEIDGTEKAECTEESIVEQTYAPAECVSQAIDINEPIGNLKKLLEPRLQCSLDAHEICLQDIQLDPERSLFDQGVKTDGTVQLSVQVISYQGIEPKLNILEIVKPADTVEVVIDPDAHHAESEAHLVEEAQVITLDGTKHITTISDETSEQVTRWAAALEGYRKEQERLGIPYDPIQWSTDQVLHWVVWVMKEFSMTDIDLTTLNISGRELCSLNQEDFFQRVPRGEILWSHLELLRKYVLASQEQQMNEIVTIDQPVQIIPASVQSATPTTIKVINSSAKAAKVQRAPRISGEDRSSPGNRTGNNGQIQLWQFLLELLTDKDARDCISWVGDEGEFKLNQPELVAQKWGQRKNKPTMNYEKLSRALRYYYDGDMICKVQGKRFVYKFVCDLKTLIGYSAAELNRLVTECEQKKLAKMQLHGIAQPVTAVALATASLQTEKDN
To be noted: protein: recombinant; tags: N-terminal GST; dsDNA, one strand shown. An outline of the steps: as §1

Another assay concerns the target T4, ERG (Homo sapiens, UniProt P11308 1-479).
T4 sequence: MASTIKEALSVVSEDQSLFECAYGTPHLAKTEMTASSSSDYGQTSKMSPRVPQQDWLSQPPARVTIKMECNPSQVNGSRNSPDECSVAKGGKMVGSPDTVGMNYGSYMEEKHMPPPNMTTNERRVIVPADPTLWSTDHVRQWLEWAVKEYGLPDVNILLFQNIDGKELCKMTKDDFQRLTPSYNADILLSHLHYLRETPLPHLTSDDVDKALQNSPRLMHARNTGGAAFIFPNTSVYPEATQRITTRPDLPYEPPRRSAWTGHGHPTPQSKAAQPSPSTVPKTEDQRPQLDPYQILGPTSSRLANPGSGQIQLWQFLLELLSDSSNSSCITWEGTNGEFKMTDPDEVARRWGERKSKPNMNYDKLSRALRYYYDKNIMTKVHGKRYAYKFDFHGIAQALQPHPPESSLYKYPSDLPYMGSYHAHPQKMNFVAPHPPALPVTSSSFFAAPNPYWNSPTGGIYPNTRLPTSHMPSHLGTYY
Particulars: protein: recombinant; tags: N-terminal GST; dsDNA, one strand shown. In a few lines:
as §1

The target of another assay is ELF1 (Homo sapiens, UniProt P32519 1-619). To be noted: protein: recombinant; tags: N-terminal GST; dsDNA, one strand shown. An outline of the steps:
as §1

The target of the next assay is T5, EHF (Homo sapiens, UniProt Q9NZC4 1-300).
T5 sequence: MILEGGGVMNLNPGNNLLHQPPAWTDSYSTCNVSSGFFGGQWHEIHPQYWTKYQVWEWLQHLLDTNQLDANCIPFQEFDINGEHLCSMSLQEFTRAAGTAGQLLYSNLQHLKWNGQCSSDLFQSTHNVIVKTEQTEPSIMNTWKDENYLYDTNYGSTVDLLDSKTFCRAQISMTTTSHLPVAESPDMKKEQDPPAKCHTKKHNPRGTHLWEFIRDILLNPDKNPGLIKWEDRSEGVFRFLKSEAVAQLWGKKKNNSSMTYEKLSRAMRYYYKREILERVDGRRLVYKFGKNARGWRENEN
To be noted: protein: recombinant; tags: N-terminal GST; dsDNA, one strand shown. In a few lines: as §1

A further assay deals with SPI1 (Homo sapiens, UniProt P17947 1-270). Particulars: protein: recombinant; tags: N-terminal GST; dsDNA, one strand shown. An outline of the steps: as §1
For the next assay, the target named is SPIB (Homo sapiens, UniProt Q01892 1-262). To be noted: protein: recombinant; tags: N-terminal GST; dsDNA, one strand shown. An outline of the steps: as §1
Sequence of SPIB (Q01892 whole entry): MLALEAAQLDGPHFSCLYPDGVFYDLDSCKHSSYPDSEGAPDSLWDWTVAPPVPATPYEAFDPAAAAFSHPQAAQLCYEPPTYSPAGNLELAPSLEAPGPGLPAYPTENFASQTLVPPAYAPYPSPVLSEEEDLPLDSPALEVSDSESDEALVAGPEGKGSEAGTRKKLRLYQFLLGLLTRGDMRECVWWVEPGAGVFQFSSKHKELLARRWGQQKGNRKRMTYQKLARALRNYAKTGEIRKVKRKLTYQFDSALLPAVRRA
For another assay, the target named is T6, ELK3 (Homo sapiens, UniProt P41970 1-407).
T6 sequence: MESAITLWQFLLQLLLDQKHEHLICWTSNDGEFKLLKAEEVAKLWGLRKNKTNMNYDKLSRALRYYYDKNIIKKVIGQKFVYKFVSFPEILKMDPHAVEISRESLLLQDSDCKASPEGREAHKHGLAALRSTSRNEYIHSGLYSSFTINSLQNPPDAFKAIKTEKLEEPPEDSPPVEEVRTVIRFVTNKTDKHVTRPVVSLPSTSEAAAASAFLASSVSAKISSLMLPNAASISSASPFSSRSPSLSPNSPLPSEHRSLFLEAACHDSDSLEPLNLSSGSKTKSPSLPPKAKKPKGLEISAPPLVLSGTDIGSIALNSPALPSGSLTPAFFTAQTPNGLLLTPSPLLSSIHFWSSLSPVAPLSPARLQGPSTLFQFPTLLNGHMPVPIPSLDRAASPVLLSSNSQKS
To be noted: protein: recombinant; tags: N-terminal GST; dsDNA, one strand shown. In a few lines: as §1

For another assay, the target named is T7, FEV (Homo sapiens, UniProt Q99581 1-238).
T7 sequence: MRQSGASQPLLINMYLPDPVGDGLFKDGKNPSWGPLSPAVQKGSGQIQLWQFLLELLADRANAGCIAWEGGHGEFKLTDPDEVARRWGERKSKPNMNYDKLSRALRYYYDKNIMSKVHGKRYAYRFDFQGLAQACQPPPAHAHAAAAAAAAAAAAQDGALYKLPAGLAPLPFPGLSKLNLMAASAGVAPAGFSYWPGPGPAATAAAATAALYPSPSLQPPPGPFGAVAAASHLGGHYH
To be noted: protein: recombinant; tags: N-terminal GST; dsDNA, one strand shown. In a few lines:
as §1

A further assay deals with ETV5 (Homo sapiens, UniProt P41161 1-510). To be noted: protein: recombinant; tags: N-terminal GST; dsDNA, one strand shown. In a few lines:
as §1

For another assay, the target named is HSF1 (Homo sapiens, UniProt Q00613 1-529). To be noted: protein: recombinant; tags: N-terminal GST; chain copies: 3; dsDNA, one strand shown. In a few lines:
as §1

Another assay addresses T8, SPIC (Homo sapiens, UniProt Q8N5J4 1-248).
T8 sequence: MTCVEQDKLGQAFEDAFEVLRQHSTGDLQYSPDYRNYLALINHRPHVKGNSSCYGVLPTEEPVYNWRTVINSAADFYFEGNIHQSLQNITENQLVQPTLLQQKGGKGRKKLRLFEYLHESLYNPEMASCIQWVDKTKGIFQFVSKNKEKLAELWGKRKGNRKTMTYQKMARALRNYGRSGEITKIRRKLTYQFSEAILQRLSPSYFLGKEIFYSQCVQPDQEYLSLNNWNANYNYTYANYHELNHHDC
Particulars: protein: recombinant; tags: N-terminal GST; dsDNA, one strand shown. In a few lines:
as §1

Another assay addresses ELF4 (Homo sapiens, UniProt Q99607 1-663). Particulars: protein: recombinant; tags: N-terminal GST; dsDNA, one strand shown. An outline of the steps:
as §1

The target of the next assay is T9, ELK4 (Homo sapiens, UniProt P28324-2 1-405).
T9 sequence: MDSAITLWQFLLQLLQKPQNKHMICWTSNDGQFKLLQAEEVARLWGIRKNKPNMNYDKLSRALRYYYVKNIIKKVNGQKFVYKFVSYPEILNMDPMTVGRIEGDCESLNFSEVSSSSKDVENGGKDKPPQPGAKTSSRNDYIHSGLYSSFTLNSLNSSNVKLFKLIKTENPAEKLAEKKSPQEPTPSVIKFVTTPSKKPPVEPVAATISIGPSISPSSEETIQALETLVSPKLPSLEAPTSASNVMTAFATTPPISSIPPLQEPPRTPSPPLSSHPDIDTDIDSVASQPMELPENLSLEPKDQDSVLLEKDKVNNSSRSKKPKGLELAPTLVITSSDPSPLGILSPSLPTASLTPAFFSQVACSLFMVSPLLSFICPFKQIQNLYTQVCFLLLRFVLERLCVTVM
Particulars: protein: recombinant; tags: N-terminal GST; dsDNA, one strand shown. In a few lines: as §1

A further assay addresses T10, ETV2 (Homo sapiens, UniProt O00321 1-342).
T10 sequence: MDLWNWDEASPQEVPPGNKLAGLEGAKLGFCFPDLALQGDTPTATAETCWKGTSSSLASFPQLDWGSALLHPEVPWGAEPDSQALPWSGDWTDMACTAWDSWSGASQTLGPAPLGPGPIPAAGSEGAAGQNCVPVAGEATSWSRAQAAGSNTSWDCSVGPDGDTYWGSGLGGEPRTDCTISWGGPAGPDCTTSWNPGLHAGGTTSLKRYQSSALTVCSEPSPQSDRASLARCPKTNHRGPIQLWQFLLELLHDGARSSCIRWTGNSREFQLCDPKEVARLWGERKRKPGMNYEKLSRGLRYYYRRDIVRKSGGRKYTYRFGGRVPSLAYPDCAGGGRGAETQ
To be noted: protein: recombinant; tags: N-terminal GST; dsDNA, one strand shown. An outline of the steps:
as §1

The next assay addresses T11, ELF3 (Homo sapiens, UniProt P78545 1-371).
T11 sequence: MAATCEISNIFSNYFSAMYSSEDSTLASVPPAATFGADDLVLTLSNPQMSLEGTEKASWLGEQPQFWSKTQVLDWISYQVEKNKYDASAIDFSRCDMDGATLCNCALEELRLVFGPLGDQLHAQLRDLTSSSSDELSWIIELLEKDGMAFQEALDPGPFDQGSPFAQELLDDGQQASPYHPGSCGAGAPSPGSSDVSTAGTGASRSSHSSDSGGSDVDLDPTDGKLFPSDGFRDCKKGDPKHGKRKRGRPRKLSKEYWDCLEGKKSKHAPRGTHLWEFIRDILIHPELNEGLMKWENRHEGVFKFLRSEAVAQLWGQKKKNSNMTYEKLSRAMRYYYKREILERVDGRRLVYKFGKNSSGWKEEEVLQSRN
To be noted: protein: recombinant; tags: N-terminal GST; dsDNA, one strand shown. An outline of the steps:
as §1

Another assay concerns the target CRX (Homo sapiens, UniProt O43186 1-299). Particulars: protein: recombinant; tags: N-terminal GST; dsDNA, one strand shown. In a few lines:
as §1

A further assay deals with ETV1 (Homo sapiens, UniProt P50549 1-477). To be noted: protein: recombinant; tags: N-terminal GST; dsDNA, one strand shown. In a few lines:
as §1

Sequence of ELF4 (Q99607 whole entry): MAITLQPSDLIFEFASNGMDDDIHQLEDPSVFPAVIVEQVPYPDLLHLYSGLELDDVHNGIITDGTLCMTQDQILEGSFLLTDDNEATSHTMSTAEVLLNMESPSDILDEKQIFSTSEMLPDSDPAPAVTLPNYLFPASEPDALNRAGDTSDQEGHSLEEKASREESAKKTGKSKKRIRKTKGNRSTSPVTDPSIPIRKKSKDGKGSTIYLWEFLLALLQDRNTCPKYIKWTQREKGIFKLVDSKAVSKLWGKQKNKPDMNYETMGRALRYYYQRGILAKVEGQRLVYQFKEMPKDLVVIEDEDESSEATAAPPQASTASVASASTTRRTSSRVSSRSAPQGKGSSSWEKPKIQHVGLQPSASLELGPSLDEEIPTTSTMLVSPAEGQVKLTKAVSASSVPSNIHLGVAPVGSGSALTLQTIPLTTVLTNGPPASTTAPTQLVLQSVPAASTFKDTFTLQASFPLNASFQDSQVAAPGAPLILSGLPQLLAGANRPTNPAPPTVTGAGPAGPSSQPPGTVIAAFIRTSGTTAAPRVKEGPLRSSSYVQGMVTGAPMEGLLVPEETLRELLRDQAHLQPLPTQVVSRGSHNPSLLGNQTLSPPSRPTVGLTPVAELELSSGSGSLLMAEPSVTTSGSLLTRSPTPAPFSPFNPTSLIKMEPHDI
Sequence of ETV1 (P50549 whole entry): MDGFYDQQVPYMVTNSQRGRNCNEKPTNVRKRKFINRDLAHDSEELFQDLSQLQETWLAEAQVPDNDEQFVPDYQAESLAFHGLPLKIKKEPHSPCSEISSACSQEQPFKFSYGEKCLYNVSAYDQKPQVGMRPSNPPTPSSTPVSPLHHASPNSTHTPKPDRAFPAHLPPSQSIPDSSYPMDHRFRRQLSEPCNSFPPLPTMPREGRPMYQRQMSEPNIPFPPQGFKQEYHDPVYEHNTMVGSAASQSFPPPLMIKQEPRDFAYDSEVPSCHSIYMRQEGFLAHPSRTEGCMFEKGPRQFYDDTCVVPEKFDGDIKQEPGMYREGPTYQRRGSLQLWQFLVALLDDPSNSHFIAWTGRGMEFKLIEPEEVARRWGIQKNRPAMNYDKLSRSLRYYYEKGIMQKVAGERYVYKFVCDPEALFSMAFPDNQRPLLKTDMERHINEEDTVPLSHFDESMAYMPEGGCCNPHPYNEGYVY
Sequence of CRX (O43186 whole entry): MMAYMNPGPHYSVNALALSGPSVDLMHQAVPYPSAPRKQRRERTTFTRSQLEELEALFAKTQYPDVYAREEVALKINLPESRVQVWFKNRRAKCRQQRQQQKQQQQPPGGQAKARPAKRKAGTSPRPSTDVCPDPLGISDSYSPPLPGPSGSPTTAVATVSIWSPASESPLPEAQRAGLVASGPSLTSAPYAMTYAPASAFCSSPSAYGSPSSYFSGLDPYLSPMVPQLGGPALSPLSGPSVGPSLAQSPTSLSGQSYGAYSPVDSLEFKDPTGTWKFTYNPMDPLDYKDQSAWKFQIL
Sequence of ELF1 (P32519 whole entry): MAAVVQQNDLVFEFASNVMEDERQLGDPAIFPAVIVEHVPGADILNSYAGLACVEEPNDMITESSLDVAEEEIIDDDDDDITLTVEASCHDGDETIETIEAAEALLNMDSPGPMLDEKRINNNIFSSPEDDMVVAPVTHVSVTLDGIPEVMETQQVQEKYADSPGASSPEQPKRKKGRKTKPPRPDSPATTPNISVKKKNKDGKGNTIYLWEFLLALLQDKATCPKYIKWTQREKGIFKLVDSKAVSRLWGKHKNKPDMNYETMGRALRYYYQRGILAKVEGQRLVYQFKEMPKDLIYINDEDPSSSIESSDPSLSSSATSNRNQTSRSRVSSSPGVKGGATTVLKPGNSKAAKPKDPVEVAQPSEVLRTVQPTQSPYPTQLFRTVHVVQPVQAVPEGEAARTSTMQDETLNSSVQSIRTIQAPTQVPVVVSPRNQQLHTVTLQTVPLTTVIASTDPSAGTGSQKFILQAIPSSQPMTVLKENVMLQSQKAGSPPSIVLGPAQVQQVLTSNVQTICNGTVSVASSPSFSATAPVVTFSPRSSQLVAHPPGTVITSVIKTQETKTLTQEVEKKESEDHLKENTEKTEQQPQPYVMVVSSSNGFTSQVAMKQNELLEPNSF
Sequence of HSF1 (Q00613 whole entry): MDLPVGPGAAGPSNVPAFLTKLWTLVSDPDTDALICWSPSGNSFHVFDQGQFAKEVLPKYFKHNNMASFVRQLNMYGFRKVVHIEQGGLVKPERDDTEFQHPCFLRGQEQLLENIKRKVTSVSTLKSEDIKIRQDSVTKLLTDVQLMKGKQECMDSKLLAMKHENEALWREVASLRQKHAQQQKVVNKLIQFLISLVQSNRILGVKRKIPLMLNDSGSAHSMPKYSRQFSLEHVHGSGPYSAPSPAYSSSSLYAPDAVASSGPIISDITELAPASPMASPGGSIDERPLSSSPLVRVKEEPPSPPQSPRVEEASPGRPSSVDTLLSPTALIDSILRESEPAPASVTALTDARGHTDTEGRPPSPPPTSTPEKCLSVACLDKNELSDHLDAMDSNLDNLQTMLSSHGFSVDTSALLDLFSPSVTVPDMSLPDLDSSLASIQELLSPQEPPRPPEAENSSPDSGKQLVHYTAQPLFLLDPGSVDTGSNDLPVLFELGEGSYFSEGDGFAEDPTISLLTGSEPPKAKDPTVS
Sequence of ETV5 (P41161 whole entry): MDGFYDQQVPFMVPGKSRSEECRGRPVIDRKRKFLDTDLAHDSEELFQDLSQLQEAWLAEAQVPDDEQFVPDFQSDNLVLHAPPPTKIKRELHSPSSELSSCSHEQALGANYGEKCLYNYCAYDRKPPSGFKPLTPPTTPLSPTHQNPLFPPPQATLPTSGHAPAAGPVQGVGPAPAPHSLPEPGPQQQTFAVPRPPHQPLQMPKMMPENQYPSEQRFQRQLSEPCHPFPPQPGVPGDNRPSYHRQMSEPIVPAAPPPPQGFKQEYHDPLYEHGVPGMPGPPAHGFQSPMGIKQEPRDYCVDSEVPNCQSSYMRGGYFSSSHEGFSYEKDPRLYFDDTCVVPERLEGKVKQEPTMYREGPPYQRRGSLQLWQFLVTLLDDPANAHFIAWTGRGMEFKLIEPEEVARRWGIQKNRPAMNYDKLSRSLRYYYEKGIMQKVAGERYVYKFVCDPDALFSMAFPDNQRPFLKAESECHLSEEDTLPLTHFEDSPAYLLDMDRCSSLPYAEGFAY

In the case of ATCCCG, the binding signal with FLI1 is 1.5 fold enrichment (6-mer frequency, TF over GST control); with ELK1, 1.36 fold enrichment (6-mer frequency, TF over GST control); with GABPA it was 1.47 fold enrichment (6-mer frequency, TF over GST control); with ERG, 1.44 fold enrichment (6-mer frequency, TF over GST control); with ELF1, 1.42 fold enrichment (6-mer frequency, TF over GST control); in the assay with EHF it was 1.39 fold enrichment (6-mer frequency, TF over GST control). Moreover, the binding signal in the assay with SPI1 was 1.32 fold enrichment (6-mer frequency, TF over GST control); with SPIB, 1.39 fold enrichment (6-mer frequency, TF over GST control); with ELK3, 1.34 fold enrichment (6-mer frequency, TF over GST control); with FEV it was 1.35 fold enrichment (6-mer frequency, TF over GST control); with ETV5, 1.43 fold enrichment (6-mer frequency, TF over GST control); in the assay with HSF1, 1.58 fold enrichment (6-mer frequency, TF over GST control). Also, the binding signal with SPIC is 1.39 fold enrichment (6-mer frequency, TF over GST control); with ELF4, 1.4 fold enrichment (6-mer frequency, TF over GST control); with ELK4, 1.37 fold enrichment (6-mer frequency, TF over GST control); with ETV2, 1.28 fold enrichment (6-mer frequency, TF over GST control); with ELF3, 1.37 fold enrichment (6-mer frequency, TF over GST control); with CRX, 1.67 fold enrichment (6-mer frequency, TF over GST control). In addition, the binding signal with ETV1 is 1.44 fold enrichment (6-mer frequency, TF over GST control).

Source of the values: article PMC7862700, “An all-to-all approach to the identification of sequence-specific readers for epigenetic DNA modifications on cytosine”.
